From the supplement of paper PMC12350171
Where a name gives a salt, the structure may show the parent alone. Values without a mark were called inactive.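 How the source made its calls: active = AUC significantly below DMSO controls by Student t-fit with adjusted P under 0.01; inactive = not significantly reduced.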

tested on: Haemophilus parainfluenzae; experiment: growth AUC normalised to DMSO control (fraction of control); higher = less growth inhibition, active = hit call of the paper; details: 20 µM
Outline: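 For the AUC endpoint, growth curves were integrated by the trapezoidal rule up to the exponential-to-stationary transition and normalised to DMSO controls on the same plate. The curves came from OD578 readings taken hourly for 24 h, in three biological replicates. Pathogens had been passaged anaerobically twice and inoculated at an OD578 of 0.01 into pre-reduced mGAM plates carrying 20 μM compound and 1% DMSO, sealed with breathable membranes. Medium for Haemophilus parainfluenzae also contained hemin and NAD.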

Compound	growth AUC normalised to DMSO control
C[n+]1ccccc1/C=N/O [Pralidoxime chloride]	0.915
CN1CCN(c2c(F)cc3c(=O)c(C(=O)O)cn(CCF)c3c2F)CC1 [Fleroxacin]	0.0399 (active)
CC(=O)[C@H]1CC[C@H]2[C@@H]3CCC4=CC(=O)CC[C@]4(C)[C@H]3CC[C@]12C [Progesterone]	1.03
CCn1cc(C(=O)O)c(=O)c2cc(F)c(N3CCNCC3)nc21 [Enoxacin]	0.0701 (active)
Cc1cc(C(C)(C)C)c(O)c(C)c1CC1=NCCN1 [Oxymetazoline hydrochloride]	0.991
CCCCOc1ccc(CC(=O)NO)cc1 [Bufexamac]	1
CC(=O)c1ccc(S(=O)(=O)NC(=O)NC2CCCCC2)cc1 [Acetohexamide]	0.971
N=C(N)NC(=O)Cc1c(Cl)cccc1Cl [Guanfacine hydrochloride]	1.01
CS(=O)(=O)Nc1ccc([N+](=O)[O-])cc1Oc1ccccc1 [Nimesulide]	0.982
CC(=O)Nc1nnc(S(N)(=O)=O)s1 [Acetazolamide]	0.959
Cc1cc(C2CCCCC2)n(O)c(=O)c1 [Ciclopirox ethanolamine]	0.905
O=C1O[C@H]([C@@H](O)CO)C(O)=C1O [Ascorbic acid]	1.06
CCN(CC)CCOC(=O)C(Cc1cccc2ccccc12)CC1CCCO1 (centres undefined) [Nafronyl oxalate]	1.28
C#C[C@]1(O)CC[C@H]2[C@@H]3[C@H](C)CC4=C(CCC(=O)C4)[C@H]3CC[C@@]21C [Tibolone]	0.966
O=c1oc2ccccc2c(O)c1Cc1c(O)c2ccccc2oc1=O [Dicumarol]	1.31
CC[C@@H](CO)NCCN[C@@H](CC)CO [Ethambutol dihydrochloride]	0.809
CN1CCN2c3ccccc3Cc3ccccc3C2C1 (centres undefined) [Mianserine hydrochloride]	0.903

Compound	growth AUC normalised to DMSO control
COc1ccc(/C=C/C(=O)Nc2ccccc2C(=O)O)cc1OC [Tranilast]	1.01
CCCN(CCC)C(=O)C(CCC(=O)O)NC(=O)c1ccccc1 (centres undefined) [Proglumide]	1.03
N=C(N)NCc1cccc(I)c1 [Iobenguane sulfate]	1.02
Cc1c(O)c(=O)n(-c2ccccc2)n1C [Antipyrine, 4-hydroxy]	0.974
Cc1cc(C(=O)NNCc2ccccc2)no1 [Isocarboxazid]	1.06
CC(C)(C)NC[C@H](O)COc1nsnc1N1CCOCC1 [Timolol maleate salt]	1.02
CC(C)(Sc1cc(C(C)(C)C)c(O)c(C(C)(C)C)c1)Sc1cc(C(C)(C)C)c(O)c(C(C)(C)C)c1 [Probucol]	1.01
CN(C)CCOC(=O)COc1ccc(Cl)cc1 [Meclofenoxate hydrochloride]	0.896
CCOc1nc2cccc(C(=O)O)c2n1Cc1ccc(-c2ccccc2-c2nnn[nH]2)cc1 [Candesartan]	1.05
CCN(CC)CCc1nc(-c2ccccc2)no1 [Oxolamine citrate salt]	1.05
CN1CCc2cccc3c2[C@H]1Cc1ccc(O)c(O)c1-3 [R(-) Apomorphine hydrochloride hemihydrate]	1.05
C=C1c2cccc(O)c2C(O)=C2C(=O)[C@]3(O)C(O)=C(C(N)=O)C(=O)[C@@H](N(C)C)[C@@H]3[C@@H](O)[C@H]12 [Methacycline hydrochloride]	0.0347 (active)
Cc1noc(NS(=O)(=O)c2ccc(N)cc2)c1C [Sulfisoxazole]	0.939
O=C(Nc1ccccc1)OCC(CN1CCCCC1)OC(=O)Nc1ccccc1 (centres undefined) [Diperodon hydrochloride]	1.02
Fc1ccc(C(c2ccc(F)cc2)N2CCN(C/C=C/c3ccccc3)CC2)cc1 [Flunarizine dihydrochloride]	0.97
CC(=O)Oc1cc(C(C)C)c(OCCN(C)C)cc1C [Moxisylyte hydrochoride]	0.995
CNCCC=C1c2ccccc2CCc2ccccc21 [Nortriptyline hydrochloride]	0.966
